# Assay outcomes (PubChem)
# Pf growth 48h: inhibits P. falciparum growth in the first generation, 48 h | P. falciparum luciferase growth in erythrocytes, 48 h | Potency, µM (series often up to 28.7 µM), actives largely listed as inhibitors | hit rate 5.9% among 310,000
#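 In quantitative HTS format, infected erythrocytes bearing luciferase-reporter parasites were treated for a single generation at 37 C. Luminescence after adding detection reagent served as the growth measure.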
# Pf growth 96h: P. falciparum growth inhibition at 96 hours; P. falciparum luciferase reporter growth, 96 h; Potency, µM (top dose mostly 28.7 µM), most hits filed as inhibitors; hit rate 6.9% among 320,000; AID 504834
#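 Delayed-death screen, second-generation endpoint: infected erythrocytes, 2% hematocrit, 0.05% parasitemia final; 96 hours at 37 C, 5% CO2; luciferase detection reagent; luminescence decrease equals reduced growth.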
# HCV inh: blocks hepatitis C virus; Huh7.5.1 HCVcc-Cre infection, luciferase reporter, 44 h; Potency, µM (series often up to 41.8 µM), usual class: inhibitors; hit rate 3.4% among 340,000; AID 651820
#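 Infectious HCV cell culture screen: compound-treated cells (1,000/well, pre-plated 4 h) are infected with HCVcc-Cre at roughly 0.5 moi and grown 44 h. Infection is quantified by luciferase signal after 15 min substrate incubation at room temperature.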
# AMA1-RON2 inh: AMA1-RON2 (P. falciparum) interaction inhibition; AID 720542; hit rate 0.2% among 360,000; AlphaScreen AMA1-biotinylated RON2 peptide binding; Potency, µM (doses to about 58.2 µM), hits mostly inhibitors; further: nearly all actives have a fitted effect of over 45% in size
#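 AMA1 (3D7) with his tag at 25 nM final met compounds first, then biotinylated RON2 peptide at 25 nM; detection used donor plus acceptor beads, 10 µg/mL apiece, read by AlphaScreen after 30 min at room temperature.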
# A number is an active result; – = inactive; ? = inconclusive; · = not tested or not shown; ! = not confirmed by another sample; [ ] = another dose, or the depositor's remark. Compounds with a hit are over-represented: about 11% of the library has one in this group of screens. The call rests on the fitted dose curve; in most records, active means well fitted curve in the direction sought with a large enough effect; inconclusive means small, poorly fitted or top-dose-only effect, or another doubt; inactive means no such curve, though single readings can be large; an effect the other way counts as inactive or inconclusive.
SMILES,Pf growth 48h,Pf growth 96h,HCV inh,AMA1-RON2 inh
Cc1ccc(NC(=O)C2CCN(S(=O)(=O)c3ccc(F)cc3)CC2)cc1,–,·,?,–
C/C(=N\NC(=O)c1ccccc1Cl)c1ccccn1,1.65µM,–,?,–
CC(C)NC(=O)c1cc(C2CCCCN2S(=O)(=O)c2ccc(C#N)cc2)on1 (stereo not given),·,·,·,–
CCCc1cc(=O)oc2cc(C)cc(OC(C)C(=O)NCCN3CCOCC3)c12 (stereo not given),10.4µM,9.28µM,–,–
COC(=O)c1sccc1NC(=O)/C=C/c1ccc(Cl)cc1,–,13µM,–,–
CCOC(=O)N1CCN(C(=O)c2ccc3c(SCC(=O)O)c4c(nc3c2)CCCC4)CC1,–,11.7µM,–,–
Cc1ccc(-c2nnn(CC(=O)NC3CCN(Cc4ccccc4)CC3)n2)cc1,?,–,22µM,–
COc1ccc(CN2CCC(Oc3ccc(C(=O)N4CCCC4)cc3)CC2)c(F)c1,–,?,–,–
O=C(c1ccc(Cl)c([N+](=O)[O-])c1)N1CCN(S(=O)(=O)c2ccc(Cl)cc2)CC1,?,?,–,–
O=C(O)C1=C[C@H](c2ccc(C(F)(F)F)cc2)C[C@H](OCc2ccc(CO)cc2)O1,–,–,–,–
CC(C#N)(NC(=O)CN1CCN(S(=O)(=O)c2ccccc2C#N)CC1)C1CC1 (stereo not given),–,?,–,–[11.6 µM]
O=c1[nH]c(C2CCN(S(=O)(=O)/C=C/c3ccccc3)CC2)nc2c1nnn2Cc1ccc(F)cc1,1.9µM,?,–,–
COc1cccc(OC)c1NC(=O)CN1CCC(NC(=O)c2cccc(F)c2)CC1,–,?,–,–
Cc1cc(OCC(=O)NNC(=S)NC(=O)c2ccc(Br)o2)ccc1Cl,–,?,–,–
CN(CC(=O)Nc1ccc(F)cc1)C(=O)CN1C(=O)NC2(CCCC2)C1=O,–,–,–,–
O=C(CCNC(=O)c1ccc(Br)cc1)Nc1ccccc1N1CCCCC1,?,?,–,–
O=C(Cc1ccc(Br)cc1)NC1CCN(Cc2ccccc2)CC1,–,–,10µM,–
O=C(Nc1cccc(Cl)c1N1CCCCC1)c1ccc(N2CCOCC2)c([N+](=O)[O-])c1,–,6.6µM,–,–
COc1cc2c(cc1OC)C(Cc1ccc(O)cc1)NCC2 (stereo not given),–,–,–,–
CCSc1nnnn1-c1ccccc1,·,?,–,–
COc1ccccc1CNC(=O)c1cccnc1,–,11.7µM,–,–
CCOC(=O)c1oc2c(CN3CCCCC3C)c(O)ccc2c(=O)c1-c1ccc(OC)c(OC)c1 (stereo not given),?,?,–,–
COC1CC(=C(c2cccs2)c2cccs2)C[N+](C)(C)C1 (stereo not given),4.8µM,–,·,·
CN(C(=O)CCCOc1ccc2[nH]c(=O)ccc2c1)C1CCCCC1,?,0.6µM,·,·
CCCNC(=O)C1(C)CCN(C(=O)Cc2ccc(OC)c(OC)c2)C1 (stereo not given),·,·,·,–
SMILES,Pf growth 48h,Pf growth 96h,HCV inh,AMA1-RON2 inh
CCOC(=O)c1cc2c(=O)n3ccccc3nc2n(CCOC)c1=NC(=O)c1c(-c2c(F)cccc2Cl)noc1C,?,5.86µM,?,–
CCCNC(=S)NCc1ccc(Cl)cc1,–,–,–,–
COc1cnc(-c2ccccn2)nc1N(C)C,4.1µM,2.3µM,?,–
CN(C)CCCNS(=O)(=O)c1ccc(Cl)s1,–,?,–,–
N#C/C(=C\c1ccc(F)cc1)C(=O)Nc1ccccn1,–,–,–,–
CC[C@H](C)[C@@H](CNC)NC[C@@H](Cc1ccc(O)cc1)NCC(C)(C)C,?,13µM,?,–
CC1=C(C(=O)OCc2ccccc2)C(c2ccccc2)NC(=O)N1CCCCCC(=O)O (stereo not given),–,?,–[8.37 µM],–
C=CCc1cc(/C=N/NC(=O)CSc2nnc(CCCc3ccc(OC)cc3)o2)cc(OC)c1O,·,0.059µM,?,–
O=C(CCCCO)CCCCCCCC[C@H]1N[C@H](CO)[C@H](O)[C@@H]1O[C@@H]1O[C@H](CO)[C@@H](O)[C@H](O)[C@H]1O,–,–,?,–
COc1ccc(O[C@H]2C=C[C@@H](c3ccccc3)O[C@@H]2CO/N=C(\C)CCC(=O)OC[C@H]2O[C@H](c3ccccc3)C=C[C@@H]2Oc2ccc(OC)cc2)cc1,2.6µM,2.3µM,–[8.37 µM],·
C#CCOCCOCCOCCNc1nc(N2CCN(C(=O)[C@H](CCCCN)n3cc(CN)nn3)CC2)nc(N2CCN(C(=O)[C@H](CCCN=C(N)N)n3cc(C(N)[C@H](C)CC)nn3)CC2)n1 (stereo not given in full),·,·,?,–
COc1ccc(-c2cc(C(=O)NCc3cccnc3)no2)cc1OC,–,9.3µM,·,–
COc1ccc(-c2[nH]nc3oc(=O)cc(C)c23)cc1,–,8.3µM,–,–
CCN1CCN(Cc2c(O)ccc3c2O/C(=C\C=C\c2ccccc2)C3=O)CC1,1.7µM,?,?,–
CCOC(=O)c1ccc(N=c2sc(C(=O)OC)cc(=O)n2CCCN2CCOCC2)cc1,?,4.7µM!,?,–
COc1cc(NC(=O)c2ccccc2F)c(OC)cc1NC(=O)CN1CCCCC1,–,–,?,?
Cc1ccc(NS(=O)(=O)c2ccc(C(=O)N3CCC3)cc2)cc1,?,–,?,–
O=[N+]([O-])c1cc(C(F)(F)F)ccc1N1CCN(S(=O)(=O)c2ccc3c(c2)CCCC3)CC1,–,–,?,–
COc1ccc(-c2cc(C(=O)Nc3c(C)nn(Cc4ccc(Cl)cc4)c3C)no2)cc1,·,?,?,–
CCC(=O)NC(c1ccc(OC)c(OC)c1)c1cc(Cl)c2cccnc2c1O (stereo not given),1.04µM,–,?,–
Cc1[nH]n(C)c(=O)c1[N+](=O)[O-],–,–,–,–
COc1ccc(C(=O)Nc2nc(-c3ccccn3)cs2)cc1S(=O)(=O)N1CCOCC1,·,·,11µM,–
CCOC(=O)c1ccc(NC(=O)c2cc3c(s2)CCC3)cc1,?,–,7.9µM,–
Cc1cccc(/C=N/NC(=O)c2ccc(Br)cc2)c1,–,–,–,–
Cc1cccc([C@@H]2[C@@H]3C(=O)N(Cc4ccccc4)C(=O)[C@@H]3[C@]3(Cc4ccc(Cl)cc4)C(=O)N(c4ccc(Br)cc4)C(=O)N23)c1,?,8.3µM,–,–
Cc1ccc(Cn2nnc3c(=O)[nH]c(C4CCN(S(=O)(=O)c5ccc(F)cc5)CC4)nc32)cc1,–,·,–,–
Cc1nc2nc(SCC(=O)O)nn2c(C)c1Cc1ccccc1Cl,–,–,–,–
O=C(NCC(c1cccs1)N1CCOCC1)c1cc2ccccc2oc1=O (stereo not given),·,·,–,–
Cc1cc2oc(=O)cc(CSc3nc(N)cc(N)n3)c2cc1C(C)C,·,?,–,–
Cc1ccc(-c2cc3nn(-c4ccccc4)c(N)c3c(=O)o2)cc1,–,–,10µM,–
